Compound activity from PubChem.
In the library only some 4.7% were active in any assay of this set; here they are far more common.
D1 antag: human D1 dopamine receptor antagonism. activity change, negative = inhibition, % at 10 µM. HEK293 TREx D1 cells, calcium flux, dopamine EC80; stronger effect = lower value. 3.2% of 360,000 active. P21728. AID 504652; in the data active = activity change below about -30%; also: % is scaled to controls: 0 for no effect and ±100 for the full control effect
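Tetracycline-induced HEK293 T-REx cells with force-coupled D1 receptor were loaded with a no-wash calcium dye. Compound was added after a 10 s baseline and read kinetically for 180 s; EC80 dopamine was then added and calcium flux followed another 180 s.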
D1 ag: activates the human D1 dopamine receptor | activation, % at 2 µM | 1% of 360,000 active | HEK293 T-REx D1 cells, calcium flux, agonist mode; also: 0% is about no effect
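Tetracycline-induced HEK293 TREx D1 cells, force-coupled to calcium signalling, were dye-loaded with a no-wash calcium kit. Compound was pin-added after a 10 s baseline. Fluorescence was read kinetically at 1 cycle/s for 180 s, with calcium rises flagged as agonism.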
D1 potentiator: potentiators of human D1 dopamine receptor | P21728 | HEK293 TREx D1 cells, calcium flux, dopamine EC20 potentiation | potentiation, % at 10 µM | 0.036% of 360,000 active | AID 504651; in the data active = potentiation above about 30%; also: 0% is about no effect
TRHR PAM: allosterically enhances the human TRH receptor | AID 493056 | 0.66% of 360,000 active | enhancement, % at 2 µM | TRHR cells, fluo-8 calcium fluorescence, EC20 TRH enhancement | P34981; in the data active = enhancement above about 30%; also: 0% is about no effect
Target sequence (P34981 whole entry, looked up): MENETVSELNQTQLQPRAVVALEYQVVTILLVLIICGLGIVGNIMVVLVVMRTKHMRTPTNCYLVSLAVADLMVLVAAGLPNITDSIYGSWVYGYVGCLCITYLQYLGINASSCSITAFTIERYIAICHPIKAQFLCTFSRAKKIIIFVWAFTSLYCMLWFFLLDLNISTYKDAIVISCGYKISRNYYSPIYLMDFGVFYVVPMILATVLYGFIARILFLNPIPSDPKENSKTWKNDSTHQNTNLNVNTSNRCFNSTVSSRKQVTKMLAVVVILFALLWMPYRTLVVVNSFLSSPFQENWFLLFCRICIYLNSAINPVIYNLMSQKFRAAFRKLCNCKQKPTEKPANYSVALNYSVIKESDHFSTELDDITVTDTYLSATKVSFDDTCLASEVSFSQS
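Enhancer read-out: after compound pinning and an initial kinetic agonist-mode read, an EC20 of TRH (10 nM final) was injected and fluo-8 calcium signal (Ex 480/Em 530) followed at 1 s/cycle for 100 cycles in TRHR-expressing cells.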
TRHR ag: activates the human TRH receptor; P34981; TRHR cells, calcium flux fluo-8, FDSS agonist mode; activation, % at 2 µM; 0.18% of 360,000 active; also: 0% is about no effect
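TRHR-expressing cells loaded with fluo-8 calcium dye; 23 nL library compound pin-transferred, kinetic FDSS fluorescence (Ex 480/Em 530) recorded about 180 s for agonist-induced calcium release, before a 10 nM TRH EC20 addition for potentiator mode.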
Starred values were filed as active, the others as inactive; / = not tested or not shown. Rule as the data show it, unless noted: active = activation above about 30%; inactive = the rest.

SMILES | D1 antag | D1 ag | D1 potentiator | TRHR PAM | TRHR ag
COc1ccc(C)cc1NC(=O)CSc1nc2scc(C)c2c(=O)[nH]1 | -31* | 11 | 5 | 5 | 2
COC(=O)C(C)Sc1nc2c(cnn2-c2ccc(Cl)cc2)c(=O)[nH]1 (stereo not given) | 3 | 1 | -3 | 2 | 0
CC(C)(C)NC(=O)CN(C(=O)CCN1CCCc2ccccc21)C(C)(C)C | 4 | 1 | -1 | 0 | 0
CCN1c2cc(C)ccc2-n2cccc2C12CCN(C(=O)Nc1cc(OC)c(OC)c(OC)c1)CC2 | 9 | 1 | 1 | 7 | 0
O=c1[nH]c2ccccc2nc1/C=C/c1ccc(O)cc1 | 1 | 45* | -5 | 9 | 22
CN1CCN(S(=O)(=O)c2ccc(NC(=O)c3ccccc3Cl)cc2)CC1 | -33* | 0 | -9 | -3 | 0
Clc1ccc(OCCCNCc2ccccc2)c2ccccc12 | -2 | 31* | 16 | 2 | 1
CCc1ccc(-c2cc(C(=O)N/N=C/c3ccccn3)[nH]n2)cc1 | 1 | 0 | 2 | 3 | 0
O=C(NC(=S)Nc1ccc2cn[nH]c2c1)c1ccccc1 | -35* | 10 | -4 | 4 | 1
COc1ccc(-n2cc(CNCCc3ncc(C)[nH]3)c(-c3ccccc3Cl)n2)cc1 | 2 | 2 | 3 | 16 | 0
Nc1nonc1-n1nnc(C(=O)N/N=C/c2cccc(Cl)c2)c1CSc1ccc(Cl)cc1 | -14 | 3 | -1 | -13 | 1
Cc1noc(C)c1C(=O)NCCCc1ccccc1 | -9 | -1 | 0 | 4 | 0
O=C(NCCCN1CCOCC1)c1ccco1 | -35* | 2 | -3 | 2 | 0
O=C(Cc1ccc(Cl)cc1)Nc1ncc([N+](=O)[O-])s1 | -43* | 31* | -6 | -14 | 2
Cc1ccc(OCC(=O)Nc2ccc3nc(SCC(=O)N4CCCC4)sc3c2)cc1C | -7 | 4 | -1 | -2 | 0
Cc1cc(Br)ccc1NC(=O)CN(C)C(=O)CCSc1ccc(F)cc1 | -35* | 14 | -9 | 2 | 0
CCCC1(c2ccccc2)NC(=O)N(CC(=O)c2[nH]c(C)c(C(=O)OCC)c2C)C1=O (stereo not given) | 42 | 39* | 4 | 5 | -1
CC1C(=O)N2CCCc3cc(S(=O)(=O)Nc4ccc(Br)cc4F)cc1c32 (stereo not given) | -30* | 0 | -2 | 0 | 0
CC1CCN(c2ncnc3ccccc23)CC1 | -34* | 22 | -5 | -1 | 2
CCC(=O)Nc1ccc(C(=O)Cn2ncc(Cl)c(Cl)c2=O)cc1 | -1 | -2 | 0 | 7 | -1
O=S(=O)(Nc1nc2n(n1)C(c1ccccc1)C=C(c1ccc(Cl)cc1)N2)c1ccccc1 (stereo not given) | -14 | 32* | 0 | 0 | 8
Cc1noc(C(=O)Nc2c(C)nn(Cc3ccccc3)c2C)c1Cl | -51* | 1 | -6 | 3 | 0
CCN(Cc1ccccc1)c1ccc(/C=C(\C#N)c2ccccn2)cc1 | 12 | 31* | 10 | 6 | 5
CCCCN(C)CCCNC(=O)C1CCN(c2nc3ccc(CC)cc3s2)CC1 | -53* | 84* | 3 | -1 | 3
C/C(=N/O)c1ccccn1 | -1 | 1 | -2 | -4 | 1
SMILES | D1 antag | D1 ag | D1 potentiator | TRHR PAM | TRHR ag
Cc1ccc2nc(-c3ccc(C)s3)c(Nc3ccc4c(c3)OCCO4)n2c1 | -7 | 3 | 8 | 12 | 1
O=C(COC(=O)C1CC1)c1c[nH]c2ccccc12 | -11 | -4 | 1 | 0 | 0
O=C(CCCc1ccccc1)Nc1cccc([N+](=O)[O-])c1 | -37* | 14 | -11 | -9 | 0
CCN(CC)CCNC(=O)c1ccc(NC(=O)Cc2cccc3ccccc23)cc1 | -20 | 3 | -9 | 10 | -1
Cc1cc(C)c(Cn2c3ccccc3c3cnn(CC(=O)NCc4ccc(Cl)cc4)c(=O)c32)c(C)c1 | 7 | 4 | -2 | 13 | 0
O=C(Nc1cccc(Cl)c1)N1Cc2ccccc2Oc2ncccc21 | 9 | 5 | -4 | 7 | -1
O=C(Nc1ccc(Cl)c(Cl)c1)C1CCCCC1 | -32* | 8 | -8 | -7 | 0
O=C(CSc1cccc2cccnc12)N/N=C/c1ccc(F)cc1 | -50* | 2 | -9 | 5 | -1
COc1ccc(CN(C(=O)Nc2ccc(C)c(F)c2)C2CCN(C(C)=O)CC2)cc1 | -12 | 0 | 8 | -2 | 1
O=C(NCc1ccccc1)c1ccc(C2SCC(=O)N2Cc2ccccc2)cc1 (stereo not given) | 0 | 34* | -5 | -4 | 0
O=C(Nc1nnc(-c2ccncc2)o1)C1CCCCC1 | -29 | 1 | -4 | 7 | 1
COc1cccc(NC(=S)NCCC(c2ccccc2)c2ccccc2)c1 | -50* | 20 | -9 | 6 | -2
CCOc1ccc(S(=O)(=O)N2CCCC2)cc1 | / | -2 | -1 | -1 | 0
CCCCCCc1cc2cc(-c3nnc(-c4ccc(C)cc4)o3)c(=O)oc2cc1O | 23 | 221* | 4 | 1 | -1
CCOC(=O)c1ccc(N2CCN(c3cc(Cl)ccc3C)CC2)c(NC(=O)Nc2cccc(OC)c2)c1 | -3 | 3 | 0 | -2 | 0
CC(=O)Nc1cc[n+](C(C)C(=O)c2ccc(Cl)cc2)cc1 (stereo not given) | -3 | 4 | -9 | -1 | 0
COc1ccc(/C=c2\s/c(=C/C(=O)c3ccc(C)cc3)[nH]c2=O)cc1OC | -6 | 64* | -6 | 7 | 36*
CCc1ccc(OCC(=O)NCCN(C)C)c(Br)c1 | -34* | 1 | 1 | 9 | 0
COc1cc(C=O)ccc1OCCOc1ccccc1[N+](=O)[O-] | -37* | 5 | -4 | 14 | 1
CC1CCc2nc(NC(=O)C3CCCO3)sc2C1 (stereo not given) | 7 | 1 | 6 | -1 | 0
CCC(=O)NC(=S)Nc1ccccc1OC | -9 | 1 | -5 | 2 | 0
